# High-throughput results deposited in PubChem BioAssay by National Center for Advancing Translational Sciences (NCATS).
# Cruzain inh Det = inhibitors of Trypanosoma cruzi cruzain with detergent; P25779; purified cruzain, Z-FR-AMC fluorescence, 0.01% Triton; Potency, µM, inactives show max response, negative = inhibition, actives largely listed as inhibitors; hit rate 0.43% among 200,000;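 note: plate controls were neutral wells for no effect and buffer without enzyme for full effect; nearly all actives have a fitted effect of over 40% in size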
# Target sequence (P25779 123-467 limits assumed): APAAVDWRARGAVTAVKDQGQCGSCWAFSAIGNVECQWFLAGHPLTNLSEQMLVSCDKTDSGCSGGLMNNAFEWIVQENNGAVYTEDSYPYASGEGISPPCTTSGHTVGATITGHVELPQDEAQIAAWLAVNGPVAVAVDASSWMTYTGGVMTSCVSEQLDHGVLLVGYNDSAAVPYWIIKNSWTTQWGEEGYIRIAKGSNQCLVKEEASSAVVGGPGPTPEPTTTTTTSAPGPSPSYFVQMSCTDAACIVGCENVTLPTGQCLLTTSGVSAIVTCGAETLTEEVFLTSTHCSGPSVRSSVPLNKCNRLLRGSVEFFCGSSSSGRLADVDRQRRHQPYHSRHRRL
#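 Enzyme 1.5 nM, Z-FR-AMC 2 uM, NaOAc 100 mM pH 5.5, DTT 5 mM, Triton X-100 0.01%; 15 min RT compound preincubation; kinetic ex360/em450, 60 s delta.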
# Cruzain noTriton = blocks cruzain activity in detergent-free assay | purified cruzain, Z-FR-AMC fluorescence, no detergent | Potency, µM, for the others: max response, negative = inhibition, usual class: inhibitors | AID 1476 | hit rate 2.3% among 200,000 | P25779;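 note: plate controls were enzyme without inhibitor for no effect and buffer without enzyme for full effect; nearly all actives have a fitted effect of over 40% in size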
#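 Detergent-free condition (0.00005% Triton X-100) in acetate buffer pH 5.5 with DTT. 1.5 nM enzyme and compound were pre-mixed 15 min, then 2 uM Z-FR-AMC substrate added; reaction progress from fluorescence change between first and third reads (60 s).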
# * marks the source's active call; other numbers are inactive results; ? = inconclusive. Most compounds without a hit are left out; they make up all but 2.6% or so of the library. Calls come from the whole dose curve; as a rule, active = well fitted curve in the direction sought with a large enough effect; inconclusive = small, poorly fitted or top-dose-only effect, or another doubt; inactive = no such curve, though single readings can be large; an effect the other way counts as inactive or inconclusive. Potency is the fitted concentration of half-maximal effect.
SMILES,Cruzain inh Det,Cruzain noTriton
Cc1ccc2nc3c(cc(C(=O)NC4CCCC4)c(=N)n3C(C)C)c(=O)n2c1,-14%,17%
O=C(NC1(C(F)(F)F)C(=O)Nc2c1c(=O)[nH]c(=O)n2-c1ccc(Cl)cc1)c1ccccc1F (stereo unspecified),0%,-14%
C=C(C)C(=O)C1CCCCC1,3%,6%
O=C(NC1(C(F)(F)F)N=C(c2ccccc2)NC1=O)c1ccccc1 (stereo unspecified),-2%,-3%
Cc1nn(-c2ccccc2)c2nc(C3CC3)cc(C(=O)Nc3ccccc3F)c12,-4%,?
O=C1OCCN1C(=O)[C@H]1[C@H](c2ccccc2)C(c2cccc(Cl)c2)=NN1c1ccc(Br)cc1,1%,13µM*
CCOc1ccc2c(c1)-c1c(ssc1=S)C(C)(C)N2C(=O)CSC1=NCCS1,-7%,16µM*
Cc1ccccc1CCNC(=O)c1ccc2c(c1)c(C)c(C)n2C,-3%,?
CCCN(CCC)CCCNC(=O)c1nn(C)c2c1CS(=O)(=O)c1ccccc1-2,1%,-2%
COc1cc(OC)c2nc(C)c3c(c2c1)N(c1ccc(O)cc1)CC3,-3%,-7%
O=C1NC(=O)c2cc(Nc3ccccc3)c(Nc3ccccc3)cc21,-6%,20µM*
CC(C)Cc1ccc(C(C)C(=O)Nc2nccs2)cc1 (stereo unspecified),-5%,25µM*
O=C(N/N=C\c1cn(-c2ccccc2)nc1-c1ccccc1)c1ccc(Br)o1,2%,25µM*
Cc1cccc(C(=O)N2c3ccccc3C(=O)OC2c2ccc3c(c2)OCO3)c1 (stereo unspecified),0%,?
c1ccc(-c2ccc(N3CC4(CCNCC4)C3)cc2)cc1,1%,?
Cc1ccc2c(=O)c(C(=O)c3ccccc3)cn(CC(=O)Nc3ccc4c(c3)OCCO4)c2n1,-2%,-4%
COc1cc(/C=C2/N=C(C3CCCCC3)OC2=O)cc(OC)c1OC,2.5µM*,2.5µM*
O=C(Nc1ccccc1)C1CCCCC1,2%,7%
CCCCCCCCN,11%,1%
COC(=O)C1=NN(c2ccccc2)C2(S1)S/C(=C\c1ccccc1)C(=O)N2c1ccccc1 (stereo unspecified),2%,10µM*
N#C/C(=C\c1ccc(-c2ccccc2)o1)C(=O)Nn1cnnc1,-6%,-2%
CN(C)S(=O)(=O)c1ccc(C(=O)Nc2nc(-c3cccs3)cs2)cc1,-7%,9%
COC(=O)/C=C1/SC(=NC(=O)c2ccccc2)NC1=O,-22%,1%
COc1cccc(NC(=O)C2CCN(S(=O)(=O)c3c(C)noc3C)CC2)c1,-2%,-16%
COc1ccc(CCn2c(C)cc(C(=O)CSc3nnc(N)s3)c2C)cc1,-3%,?
SMILES,Cruzain inh Det,Cruzain noTriton
COc1ccc(-n2c(=O)c3c(c4cc(OC)ccc4n3C)n(CC(=O)N3CCCC3)c2=O)cc1,-11%,15%
COc1ccc(NCc2cc3cc4c(cc3n(CC(=O)Nc3ccc(C)cc3C)c2=O)OCO4)cc1,-7%,?
CC(C)=CCCC1(C)C=Cc2c(O)c3c(c(CC=C(C)C)c2O1)OC12C(=CC4CC1C(C)(C)OC2(C/C=C(/C)C(=O)O)C4=O)C3=O (stereo unspecified),-9%,?
Cc1cc(C)c(C)c(S(=O)(=O)ON2C(=O)c3ccccc3C2=O)c1C,20µM*,25µM*
Cc1ccc(CNC(=O)c2ccc3c(c2)N(Cc2cccc(C)c2)C(=O)CS3)cc1,-5%,9%
CC1=C(C(=O)OC2CCCCCC2)C(c2ccc(Cl)cc2Cl)CC(=O)N1 (stereo unspecified),0%,0%
CC(=O)Nc1ccc(S(=O)(=O)NCC2CCC(C(=O)NCCc3ccc(C)cc3)CC2)cc1 (stereo unspecified),10%,-8%
CC(CCC(=O)O)C1CCC2C3CC(O)[C@@H]4CC(O)CC[C@]4(C)C3CC[C@@]12C (stereo partly specified),6%,?
COc1ccc(Nc2oc(-c3ccc(COc4ccc(OC)cc4)o3)nc2C#N)cc1,-3%,-28%
COCCNc1oc(-c2ccc(F)cc2)nc1C#N,-2%,1%
COc1ccc(OC)c(N=c2ssnc2Cl)c1,-15%,?
c1ccc(Cn2nnc3c(Nc4ccc5c(c4)OCO5)nc(C4CC4)nc32)cc1,-2%,16µM*
O=C(c1ccc(=O)[nH]c1)N(Cc1cccs1)C1(C(=O)NC2CCCC2)CCCCC1,-3%,-16%
Cc1ccc(NC(=O)/C(C#N)=C/c2cc(C)n(-c3ccc(N4CCOCC4)c([N+](=O)[O-])c3)c2C)c(C)c1,-1%,?
Cc1ccc(CNC(=O)C(C)n2c(=O)cc(-c3ccccc3)c3c(C)nn(C)c32)cc1 (stereo unspecified),-5%,0%
O=C(Oc1ccc(N(Cc2cccs2)C2=NS(=O)(=O)c3ccccc32)cc1)c1ccccc1Cl,1%,10µM*
CC1=CC(C)(C)Nc2ccc(OC(=O)CN3C(=O)c4cccc5cccc(c45)C3=O)cc21,-8%,25µM*
Cc1cc2c(c(C)c1Br)C(c1ccc3c(c1)OCO3)CC(=O)O2 (stereo unspecified),-1%,?
C=CCNc1nc(-c2sc(NC(=O)CC)nc2C)cs1,-10%,?
CCS(=O)(=O)n1nc(-c2ccc(C)cc2)nc1N,-2%,-1%
Fc1ccc(CSc2ccc3nnc(-c4cccs4)n3n2)cc1,-2%,?
CCOc1ccc(NC(=O)CN(c2ccc(Cl)cc2C)S(=O)(=O)c2ccccc2)cc1,-5%,-9%
CCCc1nnc(NC(=O)C(CC)Sc2nnc3c4ccccc4n(C)c3n2)s1 (stereo unspecified),-2%,-3%
CC(C)c1ccc(NC(=O)Cn2cc(S(=O)(=O)N3CCN(c4ccccc4F)CC3)c3ccccc3c2=O)cc1,-2%,7.9µM*
CCCCCCN,4%,2%
SMILES,Cruzain inh Det,Cruzain noTriton
COc1ccc(C2C(C#N)=C(N)OC3=C2C(=O)CCC3)cc1Cn1cc([N+](=O)[O-])cn1 (stereo unspecified),-3%,-7%
Cc1ccc(-n2ncc3c(=O)n(Cc4cccc(Cl)c4)cnc32)cc1C,0%,15%
COc1cc(NC(=O)c2cc(Cl)ccc2Cl)ccc1-c1cc2ccccc2oc1=O,-15%,20µM*
COCCNC(=O)CSc1nc(-c2ccc(F)cc2)[nH]c1-c1ccc(Cl)cc1,1%,-14%
COc1c(C)cccc1C(=O)NC(=S)Nc1ccc2c(c1)Cc1ccccc1-2,2%,20µM*
CCOc1ccc(Cn2c(CNS(=O)(=O)c3ccc([N+](=O)[O-])cc3)nc3cccnc32)cc1,0%,0%
CCOc1ccc(-n2nc3ccc(NC(=O)c4ccc5c(c4)OCCO5)cc3n2)cc1,-3%,13µM*
Cc1cc(NC(=O)c2ccc(COc3ccc(Cl)c(C)c3)o2)no1,-2%,25µM*
Cc1ccccc1OCC(=O)NC(=S)Nc1ccc2c3c(cccc13)CC2,-1%,7.9µM*
O=C(Oc1ccc(N(Cc2cccs2)C2=NS(=O)(=O)c3ccccc32)cc1)c1ccc(Cl)cc1,-1%,32µM*
COc1ccc(-c2onc(C)c2C)cc1S(=O)(=O)Nc1ccc(OC(F)(F)F)cc1,-9%,-3%
COc1ccc2c(c1)c(CC(=O)Nc1c(C)cccc1C)c(C)n2C(=O)c1ccc(Cl)cc1,1%,-12%
CCOc1ccc(N2C(=O)c3[nH]nc(-c4ccc(OC)cc4)c3C2c2cccs2)cc1 (stereo unspecified),-9%,?
CC1CCC/C(=N\NC(=S)Nc2ccccc2)C1 (stereo unspecified),14µM*,-7%
CCOC(=O)c1c(C)n(S(=O)(=O)c2ccc(C)cc2)c2ccc(NS(=O)(=O)c3ccc(C)cc3)cc12,-2%,4µM*
